Measurements as given in the supplement of paper PMC11732987, “Enantioselective OTUD7B fragment discovery through chemoproteomics screening and high-throughput optimisation” (Communications Chemistry, 2025).

Experiments:
Experiment in all cases: log2 ratio of Biotin-Ahx-Ub-VS probe labelling (fragment/DMSO); higher = less target engagement (more negative = stronger competition), active = hit call of the paper (q ≤ 0.05, log2 ratio ≤ -1)
Details in all cases: compound concentration: 200 uM; treatment time: 3 h
ALG13 = molecular target: T1, ALG13 (UniProt Q9NP73)
T1 sequence (whole entry): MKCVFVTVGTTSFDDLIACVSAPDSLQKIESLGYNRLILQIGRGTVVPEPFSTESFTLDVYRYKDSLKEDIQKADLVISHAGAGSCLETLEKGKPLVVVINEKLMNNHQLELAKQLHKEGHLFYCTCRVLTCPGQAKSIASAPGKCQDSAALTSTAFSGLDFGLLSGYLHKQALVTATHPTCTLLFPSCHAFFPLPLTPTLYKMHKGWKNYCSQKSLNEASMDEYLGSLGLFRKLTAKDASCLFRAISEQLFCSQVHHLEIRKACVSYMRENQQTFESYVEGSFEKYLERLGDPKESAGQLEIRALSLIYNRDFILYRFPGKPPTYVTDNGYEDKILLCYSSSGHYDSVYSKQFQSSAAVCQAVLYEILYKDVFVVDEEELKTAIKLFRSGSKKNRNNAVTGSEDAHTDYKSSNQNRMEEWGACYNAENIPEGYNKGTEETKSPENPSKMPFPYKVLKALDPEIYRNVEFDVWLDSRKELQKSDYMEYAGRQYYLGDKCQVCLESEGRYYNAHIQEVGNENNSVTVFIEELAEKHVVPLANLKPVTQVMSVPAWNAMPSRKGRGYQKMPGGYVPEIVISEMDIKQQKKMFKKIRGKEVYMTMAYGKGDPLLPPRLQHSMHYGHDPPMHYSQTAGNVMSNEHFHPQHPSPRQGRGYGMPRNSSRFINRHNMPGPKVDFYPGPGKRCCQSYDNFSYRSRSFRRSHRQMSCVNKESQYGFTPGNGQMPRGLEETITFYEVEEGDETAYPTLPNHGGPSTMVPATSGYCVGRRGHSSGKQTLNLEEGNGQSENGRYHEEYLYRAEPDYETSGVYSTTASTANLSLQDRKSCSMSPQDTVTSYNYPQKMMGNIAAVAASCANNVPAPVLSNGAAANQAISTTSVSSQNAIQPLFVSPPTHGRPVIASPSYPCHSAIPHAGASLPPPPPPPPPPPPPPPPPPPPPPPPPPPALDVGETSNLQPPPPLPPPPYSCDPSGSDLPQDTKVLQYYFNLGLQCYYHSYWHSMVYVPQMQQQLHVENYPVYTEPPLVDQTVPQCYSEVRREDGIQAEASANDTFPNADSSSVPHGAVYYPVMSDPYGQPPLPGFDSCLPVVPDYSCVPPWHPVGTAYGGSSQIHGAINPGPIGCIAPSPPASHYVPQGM
Outline: (§1)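 HEK293T lysate (495 µg per sample, in Tris/CHAPS/IGEPAL buffer with protease inhibitors) was exposed in triplicate for 3 h to fragment at 200 µM or to vehicle, then to Biotin-Ahx-Ub-VS at 0.5 µM final for 1 h. Labelled DUBs were enriched on NeutrAvidin, digested with LysC and trypsin, and analysed by diaPASEF LC-MS/MS. Spectronaut label-free quantities were normalised to the global median, and values are average log2 ratios of fragment over vehicle from an unpaired t-test. Only proteins with ≥2 unique peptides were used.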

ATXN3 = ATXN3 (UniProt P54252)
Chain of ATXN3 (P54252 whole entry): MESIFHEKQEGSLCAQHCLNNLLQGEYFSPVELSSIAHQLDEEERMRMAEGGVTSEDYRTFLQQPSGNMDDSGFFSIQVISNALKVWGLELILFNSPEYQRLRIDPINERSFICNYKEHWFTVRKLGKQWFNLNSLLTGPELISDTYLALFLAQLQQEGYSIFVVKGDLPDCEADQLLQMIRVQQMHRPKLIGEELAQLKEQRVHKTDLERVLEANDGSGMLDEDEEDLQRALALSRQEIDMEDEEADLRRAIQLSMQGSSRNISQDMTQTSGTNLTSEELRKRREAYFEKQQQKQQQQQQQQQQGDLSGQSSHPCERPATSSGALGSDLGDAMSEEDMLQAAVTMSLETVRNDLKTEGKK
Outline: as §1

BAP1 = molecular target: T2, BAP1 (UniProt Q92560)
T2 sequence (whole entry): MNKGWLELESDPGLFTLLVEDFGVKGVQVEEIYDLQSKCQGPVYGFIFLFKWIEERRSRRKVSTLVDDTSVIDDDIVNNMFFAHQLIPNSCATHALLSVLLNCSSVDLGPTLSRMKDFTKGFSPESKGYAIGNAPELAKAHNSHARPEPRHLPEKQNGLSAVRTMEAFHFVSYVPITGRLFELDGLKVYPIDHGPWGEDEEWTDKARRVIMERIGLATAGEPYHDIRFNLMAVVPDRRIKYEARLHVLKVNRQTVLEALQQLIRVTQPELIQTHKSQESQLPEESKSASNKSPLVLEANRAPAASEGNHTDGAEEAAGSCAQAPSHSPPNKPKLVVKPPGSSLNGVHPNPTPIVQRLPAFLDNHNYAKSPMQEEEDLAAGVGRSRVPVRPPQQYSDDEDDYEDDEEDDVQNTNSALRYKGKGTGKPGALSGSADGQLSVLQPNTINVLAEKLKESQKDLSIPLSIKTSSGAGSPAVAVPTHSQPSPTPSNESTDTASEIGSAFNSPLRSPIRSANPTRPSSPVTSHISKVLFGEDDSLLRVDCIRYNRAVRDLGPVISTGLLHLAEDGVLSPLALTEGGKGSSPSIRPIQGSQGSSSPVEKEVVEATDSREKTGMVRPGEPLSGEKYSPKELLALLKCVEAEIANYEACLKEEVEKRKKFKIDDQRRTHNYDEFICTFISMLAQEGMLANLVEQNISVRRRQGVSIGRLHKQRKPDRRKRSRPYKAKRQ
Outline: as §1

EIF3F = EIF3F (UniProt O00303)
Chain of EIF3F (O00303 whole entry): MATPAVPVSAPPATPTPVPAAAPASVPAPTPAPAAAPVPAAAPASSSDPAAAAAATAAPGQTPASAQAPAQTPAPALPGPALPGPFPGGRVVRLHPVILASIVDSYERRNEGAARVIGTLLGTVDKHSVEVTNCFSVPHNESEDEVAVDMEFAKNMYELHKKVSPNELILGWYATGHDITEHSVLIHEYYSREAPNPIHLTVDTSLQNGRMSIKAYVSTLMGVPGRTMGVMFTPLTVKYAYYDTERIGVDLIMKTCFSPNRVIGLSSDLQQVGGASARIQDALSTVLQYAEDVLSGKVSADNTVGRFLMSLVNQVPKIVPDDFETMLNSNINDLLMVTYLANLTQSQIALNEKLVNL
Outline: as §1

EIF3H = EIF3H (UniProt O15372)
Chain of EIF3H (O15372 whole entry): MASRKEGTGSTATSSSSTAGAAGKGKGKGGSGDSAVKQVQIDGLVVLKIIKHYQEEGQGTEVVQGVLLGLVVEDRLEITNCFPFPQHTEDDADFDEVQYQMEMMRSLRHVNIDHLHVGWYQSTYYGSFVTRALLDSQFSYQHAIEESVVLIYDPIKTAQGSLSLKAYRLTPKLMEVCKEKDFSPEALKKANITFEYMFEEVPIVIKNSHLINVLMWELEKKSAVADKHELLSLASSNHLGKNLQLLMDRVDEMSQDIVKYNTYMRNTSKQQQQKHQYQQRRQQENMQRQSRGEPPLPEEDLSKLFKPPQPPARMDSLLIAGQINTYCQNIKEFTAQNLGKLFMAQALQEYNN
Outline: as §1

FAM105A = molecular target: T3, FAM105A (UniProt Q9NUU6)
T3 sequence (whole entry): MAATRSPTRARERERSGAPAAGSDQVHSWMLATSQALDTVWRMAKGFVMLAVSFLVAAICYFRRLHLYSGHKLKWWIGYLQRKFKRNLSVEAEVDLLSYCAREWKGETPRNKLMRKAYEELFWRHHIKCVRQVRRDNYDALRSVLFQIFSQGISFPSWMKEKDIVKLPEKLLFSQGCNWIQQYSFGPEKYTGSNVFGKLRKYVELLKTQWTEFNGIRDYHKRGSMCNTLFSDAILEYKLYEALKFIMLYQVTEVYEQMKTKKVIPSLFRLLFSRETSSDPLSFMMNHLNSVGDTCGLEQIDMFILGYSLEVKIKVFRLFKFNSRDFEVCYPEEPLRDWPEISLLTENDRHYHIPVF
Outline: as §1

OTUB1 = OTUB1 (UniProt Q96FW1)
Chain of OTUB1 (Q96FW1 whole entry): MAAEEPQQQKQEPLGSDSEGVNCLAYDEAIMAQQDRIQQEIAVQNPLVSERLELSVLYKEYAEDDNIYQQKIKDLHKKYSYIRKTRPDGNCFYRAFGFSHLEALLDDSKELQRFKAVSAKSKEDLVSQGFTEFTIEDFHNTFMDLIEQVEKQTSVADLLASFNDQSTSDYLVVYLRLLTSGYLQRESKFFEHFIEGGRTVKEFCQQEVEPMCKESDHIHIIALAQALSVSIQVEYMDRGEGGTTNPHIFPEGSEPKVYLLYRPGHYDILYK
Outline: as §1

OTUD4 = molecular target: T4, OTUD4 (UniProt Q01804)
T4 sequence (whole entry): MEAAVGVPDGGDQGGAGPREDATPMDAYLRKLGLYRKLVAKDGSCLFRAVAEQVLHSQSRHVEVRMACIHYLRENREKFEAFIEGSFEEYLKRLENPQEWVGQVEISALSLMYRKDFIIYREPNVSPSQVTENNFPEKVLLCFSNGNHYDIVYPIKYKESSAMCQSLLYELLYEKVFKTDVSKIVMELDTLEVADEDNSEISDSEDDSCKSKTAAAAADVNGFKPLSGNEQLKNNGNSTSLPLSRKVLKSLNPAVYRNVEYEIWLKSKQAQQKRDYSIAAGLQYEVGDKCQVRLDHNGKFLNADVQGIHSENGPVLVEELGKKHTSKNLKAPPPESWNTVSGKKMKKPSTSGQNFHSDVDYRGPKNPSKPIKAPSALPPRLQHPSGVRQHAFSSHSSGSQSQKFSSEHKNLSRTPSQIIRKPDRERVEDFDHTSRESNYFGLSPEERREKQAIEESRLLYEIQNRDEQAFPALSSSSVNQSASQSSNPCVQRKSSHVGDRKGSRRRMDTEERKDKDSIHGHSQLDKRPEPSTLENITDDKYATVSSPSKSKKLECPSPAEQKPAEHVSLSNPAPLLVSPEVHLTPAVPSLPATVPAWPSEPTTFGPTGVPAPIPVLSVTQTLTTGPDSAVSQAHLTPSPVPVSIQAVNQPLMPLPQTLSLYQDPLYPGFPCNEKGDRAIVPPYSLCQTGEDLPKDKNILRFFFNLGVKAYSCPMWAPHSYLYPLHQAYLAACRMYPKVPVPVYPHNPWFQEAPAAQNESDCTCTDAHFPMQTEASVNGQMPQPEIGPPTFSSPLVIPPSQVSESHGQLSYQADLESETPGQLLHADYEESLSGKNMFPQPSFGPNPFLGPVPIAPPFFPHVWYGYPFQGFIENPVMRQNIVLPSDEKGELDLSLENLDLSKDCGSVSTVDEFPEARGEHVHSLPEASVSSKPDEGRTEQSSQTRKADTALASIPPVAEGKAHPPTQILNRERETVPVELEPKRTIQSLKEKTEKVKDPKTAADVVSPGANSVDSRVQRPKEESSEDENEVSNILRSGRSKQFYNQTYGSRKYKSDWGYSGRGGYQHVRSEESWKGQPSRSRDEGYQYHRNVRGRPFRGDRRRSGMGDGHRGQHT
Outline: as §1

OTUD5 = molecular target: T5, OTUD5 (UniProt Q96G74)
T5 sequence (whole entry): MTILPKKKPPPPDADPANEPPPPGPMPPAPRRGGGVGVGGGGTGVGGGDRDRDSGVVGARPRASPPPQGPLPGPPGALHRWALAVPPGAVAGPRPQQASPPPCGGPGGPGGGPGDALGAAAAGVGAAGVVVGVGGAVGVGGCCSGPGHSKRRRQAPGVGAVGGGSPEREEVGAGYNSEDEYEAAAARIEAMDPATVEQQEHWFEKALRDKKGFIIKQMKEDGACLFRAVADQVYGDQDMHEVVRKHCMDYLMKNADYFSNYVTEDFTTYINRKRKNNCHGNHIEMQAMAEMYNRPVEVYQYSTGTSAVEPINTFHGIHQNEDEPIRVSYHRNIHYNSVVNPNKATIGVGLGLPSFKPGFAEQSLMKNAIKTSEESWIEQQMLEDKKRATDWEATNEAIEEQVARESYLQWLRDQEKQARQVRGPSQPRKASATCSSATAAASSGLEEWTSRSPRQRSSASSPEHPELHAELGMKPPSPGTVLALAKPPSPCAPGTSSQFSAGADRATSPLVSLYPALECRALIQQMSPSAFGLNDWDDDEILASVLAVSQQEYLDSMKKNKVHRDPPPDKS
Outline: as §1

Measured: log2 ratio of Biotin-Ahx-Ub-VS probe labelling

Cc1n[nH]c(=O)c2c(NC(=O)CCl)oc(C)c12
inactive: ALG13 0.211 | ATXN3 0.117 | BAP1 0.169 | EIF3F 0.173 | EIF3H 0.156 | FAM105A -0.0353 | OTUB1 0.329 | OTUD4 0.0677 | OTUD5 -0.187
